Results: PubChem BioAssay
The source made the active and inactive calls.

Assays:
[1] = test system: PRMT1 (protein arginine N-methyltransferase 1); test: PRMT1 binders on small-molecule microarrays, primary screen, biochemical, small-molecule microarray, 635 nm fluorescence (AID 1088); conditions: small-molecule microarray binding, higher = more signal;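 also: binding of Prmt1 protein to compounds spotted on small-molecule microarray slides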
[2] = yeast growth modulation, basal conditions, primary screen, YJM789 clinical isolate, OD600, 24 h (AID 1089);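 also: growth of clinical yeast isolate S. cerevisiae YJM 789 seeded 1000 cells per well; test concentration not given here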; conditions: S. cerevisiae YJM789 growth, higher = more signal, called active from +8 up or from −8 down
[3] = fission yeast growth modulation, primary screen, strain 972, OD600, 24 h, no modulator (AID 1090);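 also: basal condition with compound alone and no growth modifier present; test concentration not given here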; conditions: S. pombe 972 growth, higher = more signal, called active from +8 up or from −8 down
[4] = S. cerevisiae growth modulation with rapamycin, primary screen, strain BY4716, OD600, 96 h (AID 1091); conditions: higher = more signal, called active from +8 up or from −8 down; also: test concentration not given here
[5] = molecular target: Torsin-1A-interacting protein 2 (Homo sapiens) (UniProt Q8NFQ8); test: LULL1 binders on small-molecule microarray, primary screen, cell lysate, human LULL1 lysate, 635/667 nm fluorescence (AID 1092); conditions: hLULL1 lysate binding, 635 nm fluorescence, higher = more signal;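 also: probe is lysate of COS7 cells overexpressing human LULL1; score merges per-feature 667 nm fluorescence with signal-to-noise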
[6] = E. coli growth modulation, two-sided OD650, primary screen, E. coli filamentation project, strain DRC41, 24 h (AID 1093); conditions: OD650, 24 h, higher = more signal, called active from +8 up or from −8 down;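 also: MC1000 strain lacking acrAB efflux and sulA so SOS filamentation is blocked; test concentration not given here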
[7] = small-molecule microarray binders of probe aLefty2, primary screen, biochemical, biotinylated probe, 635/667 nm fluorescence (AID 1094); conditions: higher = more signal;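 also: score merges spot fluorescence near 667 nm with spot signal-to-noise ratio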
[8] = test system: Noggin (protein binding on small-molecule microarray); test: Noggin binders on small-molecule microarray, primary screen, biochemical, 635/667 nm fluorescence (AID 1095); conditions: 635 nm fluorescence, higher = more signal;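 also: score merges 667 nm feature fluorescence with signal to noise over triplicate slides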
[9] = molecular target: Neurogenic locus notch homolog protein 3 (Homo sapiens) (UniProt Q9UM47); test: NOTCH3 binders on small-molecule microarray, primary screen, biochemical, 635/667 nm fluorescence (AID 1096); conditions: NOTCH3 binding, 635 nm fluorescence, higher = more signal
[10] = small-molecule microarray binders of probe aEGFR, primary screen, biochemical, biotinylated probe, 635/667 nm fluorescence (AID 1097); conditions: higher = more signal;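 also: probe is a biotinylated anti-EGFR antibody binding compounds printed on slides; score combines fluorescence near 667 nm and signal to noise of each spot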

Torsin-1A-interacting protein 2 (Homo sapiens), sequence (Q8NFQ8 whole entry, looked up): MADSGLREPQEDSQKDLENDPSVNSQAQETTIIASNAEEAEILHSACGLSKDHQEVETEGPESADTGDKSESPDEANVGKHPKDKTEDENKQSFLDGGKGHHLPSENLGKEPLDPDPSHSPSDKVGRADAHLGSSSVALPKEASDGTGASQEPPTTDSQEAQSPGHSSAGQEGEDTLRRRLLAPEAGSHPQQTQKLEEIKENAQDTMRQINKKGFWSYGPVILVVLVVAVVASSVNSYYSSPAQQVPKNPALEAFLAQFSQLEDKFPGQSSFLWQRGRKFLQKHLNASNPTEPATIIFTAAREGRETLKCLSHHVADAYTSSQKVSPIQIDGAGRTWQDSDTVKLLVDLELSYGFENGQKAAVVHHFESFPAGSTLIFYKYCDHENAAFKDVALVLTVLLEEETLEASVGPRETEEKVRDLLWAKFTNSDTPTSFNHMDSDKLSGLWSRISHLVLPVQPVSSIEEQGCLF
Neurogenic locus notch homolog protein 3 (Homo sapiens), sequence (Q9UM47 whole entry, looked up): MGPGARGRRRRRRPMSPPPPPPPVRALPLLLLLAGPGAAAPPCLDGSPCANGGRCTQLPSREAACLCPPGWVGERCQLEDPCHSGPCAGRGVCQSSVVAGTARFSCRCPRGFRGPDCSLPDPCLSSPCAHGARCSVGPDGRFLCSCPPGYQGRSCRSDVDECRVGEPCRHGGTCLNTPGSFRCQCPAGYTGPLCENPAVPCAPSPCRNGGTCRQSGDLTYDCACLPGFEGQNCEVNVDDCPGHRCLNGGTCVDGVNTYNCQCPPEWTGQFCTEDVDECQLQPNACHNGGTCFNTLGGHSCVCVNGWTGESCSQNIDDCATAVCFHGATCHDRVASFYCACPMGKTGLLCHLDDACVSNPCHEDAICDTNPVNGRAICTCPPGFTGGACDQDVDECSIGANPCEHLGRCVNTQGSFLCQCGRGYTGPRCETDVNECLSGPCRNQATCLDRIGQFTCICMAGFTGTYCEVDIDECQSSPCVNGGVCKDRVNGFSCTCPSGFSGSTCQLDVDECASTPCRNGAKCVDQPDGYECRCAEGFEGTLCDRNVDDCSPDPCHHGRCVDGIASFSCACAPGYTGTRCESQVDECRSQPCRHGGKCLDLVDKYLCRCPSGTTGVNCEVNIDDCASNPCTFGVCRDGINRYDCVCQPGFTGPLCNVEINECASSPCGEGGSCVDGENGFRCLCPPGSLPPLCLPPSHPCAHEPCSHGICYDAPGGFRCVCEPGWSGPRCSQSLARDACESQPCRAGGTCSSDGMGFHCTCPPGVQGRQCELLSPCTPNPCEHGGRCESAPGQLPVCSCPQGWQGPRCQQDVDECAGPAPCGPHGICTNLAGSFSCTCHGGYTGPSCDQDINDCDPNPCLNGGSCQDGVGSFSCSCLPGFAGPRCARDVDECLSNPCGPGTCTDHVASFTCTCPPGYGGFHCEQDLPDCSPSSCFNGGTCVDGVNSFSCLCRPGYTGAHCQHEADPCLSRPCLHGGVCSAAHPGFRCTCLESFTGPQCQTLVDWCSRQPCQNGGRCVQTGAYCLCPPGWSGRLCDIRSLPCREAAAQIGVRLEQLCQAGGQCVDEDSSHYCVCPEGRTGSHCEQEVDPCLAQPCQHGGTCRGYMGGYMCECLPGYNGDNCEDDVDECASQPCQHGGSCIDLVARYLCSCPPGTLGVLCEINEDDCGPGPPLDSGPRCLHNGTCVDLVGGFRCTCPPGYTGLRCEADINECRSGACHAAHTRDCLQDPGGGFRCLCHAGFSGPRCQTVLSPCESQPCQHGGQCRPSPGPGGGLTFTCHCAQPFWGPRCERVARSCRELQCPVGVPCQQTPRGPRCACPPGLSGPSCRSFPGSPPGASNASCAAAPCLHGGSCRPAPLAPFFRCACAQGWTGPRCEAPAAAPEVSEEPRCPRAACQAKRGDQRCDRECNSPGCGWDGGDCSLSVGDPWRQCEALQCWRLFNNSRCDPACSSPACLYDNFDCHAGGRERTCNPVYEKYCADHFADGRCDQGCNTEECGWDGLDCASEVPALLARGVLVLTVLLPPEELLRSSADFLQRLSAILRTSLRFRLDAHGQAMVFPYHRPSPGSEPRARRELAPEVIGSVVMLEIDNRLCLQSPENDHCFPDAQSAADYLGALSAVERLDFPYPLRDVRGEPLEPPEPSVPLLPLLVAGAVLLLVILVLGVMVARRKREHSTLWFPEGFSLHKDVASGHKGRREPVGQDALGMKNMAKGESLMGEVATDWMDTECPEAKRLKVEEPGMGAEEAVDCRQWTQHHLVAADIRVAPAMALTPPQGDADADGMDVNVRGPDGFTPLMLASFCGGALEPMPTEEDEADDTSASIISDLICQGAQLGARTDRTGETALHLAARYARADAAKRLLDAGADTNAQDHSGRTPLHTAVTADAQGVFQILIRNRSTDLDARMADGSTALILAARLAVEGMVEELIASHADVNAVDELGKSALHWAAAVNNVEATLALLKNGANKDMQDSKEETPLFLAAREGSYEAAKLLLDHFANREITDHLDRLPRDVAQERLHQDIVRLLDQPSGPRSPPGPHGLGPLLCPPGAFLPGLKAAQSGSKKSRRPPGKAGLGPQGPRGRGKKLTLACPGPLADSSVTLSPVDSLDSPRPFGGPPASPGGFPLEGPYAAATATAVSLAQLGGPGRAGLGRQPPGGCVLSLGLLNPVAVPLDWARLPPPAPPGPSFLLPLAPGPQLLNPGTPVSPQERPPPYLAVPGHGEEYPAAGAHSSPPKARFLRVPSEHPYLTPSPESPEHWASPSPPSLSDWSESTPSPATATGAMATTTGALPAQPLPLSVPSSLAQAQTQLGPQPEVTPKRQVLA

CC(C)CNC(=O)[C@@H]1c2ccccc2C(=O)N(Cc2ccccc2Cl)[C@H]1c1ccc(CO)cc1
composite z-score [1]: -0.469
z-score [2]: -0.691 (inactive)
z-score [3]: -0.354 (inactive)
z-score [4]: -0.332 (inactive)
composite z-score [5]: 3.09
z-score [6]: 0.534 (inactive)
composite z-score [7]: 0.0529
composite z-score [8]: -1.04
composite z-score [9]: -1.08
composite z-score [10]: -0.239

C=CC[C@@]1(C(=O)O)N=C(c2ccc(OCCCO)cc2)O[C@@H]1c1ccccc1CN=[N+]=[N-]
composite z-score [1]: 0.753
z-score [2]: -1.23 (inactive)
z-score [3]: -2.27 (inactive)
z-score [4]: -1.95 (inactive)
composite z-score [5]: 3.34
z-score [6]: 0.788 (inactive)
composite z-score [7]: 0.0806
composite z-score [8]: 0.373
composite z-score [9]: 0.942
composite z-score [10]: 0.0209

COCCOC(=O)N1C(=O)[C@@]2(c3cc(C#Cc4ccc(OC)cc4)ccc31)[C@H](C(=O)Nc1nc3ccccc3s1)[C@H]1C(=O)O[C@H](c3ccccc3)[C@H](c3ccccc3)N1[C@@H]2c1ccccc1OCCO
composite z-score [1]: 1.58
z-score [2]: 0.455 (inactive)
z-score [3]: 0.318 (inactive)
z-score [4]: 1.62 (inactive)
composite z-score [5]: 1.55
z-score [6]: 1.86 (inactive)
composite z-score [7]: -0.179
composite z-score [8]: 1.06
composite z-score [9]: 1.13
composite z-score [10]: -0.0531

COCCOC(=O)N1C(=O)[C@@]2(c3ccccc31)[C@H](C(N)=O)[C@H]1C(=O)O[C@H](c3ccccc3)[C@H](c3ccccc3)N1[C@@H]2c1ccc(OCCO)cc1
composite z-score [1]: 1.54
z-score [2]: 2.25 (inactive)
z-score [3]: 0.601 (inactive)
z-score [4]: 4.25 (inactive)
composite z-score [5]: 2.58
z-score [6]: 0.935 (inactive)
composite z-score [7]: -0.0862
composite z-score [8]: 1.61
composite z-score [9]: 1.14
composite z-score [10]: -0.132

CCCCC(=C=CC[C@@H](O)c1cccc(OCCO)c1)CCO
composite z-score [1]: 0.468
z-score [2]: 0.633 (inactive)
z-score [3]: 0.111 (inactive)
z-score [4]: -0.238 (inactive)
composite z-score [5]: 0.111
z-score [6]: 0.863 (inactive)
composite z-score [7]: -0.179
composite z-score [8]: -0.0301
composite z-score [9]: 0.098
composite z-score [10]: -0.152

CCOC(=O)C1=CC[C@@H](c2ccccc2Cl)N(S(=O)(=O)c2ccc(C)cc2)[C@H]1c1cccc(OC)c1
composite z-score [1]: 0.336
z-score [2]: 0.318 (inactive)
z-score [3]: 0.957 (inactive)
z-score [4]: 2.88 (inactive)
composite z-score [5]: 1.84
z-score [6]: -1.08 (inactive)
composite z-score [7]: -0.186
composite z-score [8]: -0.0339
composite z-score [9]: 0.506
composite z-score [10]: -0.125

N#Cc1ccc(C(O)C2C=CC3C(=O)NC(=O)C3N2Nc2ccccn2)cc1 (stereo not given)
composite z-score [1]: 0.312
z-score [2]: -1.4 (inactive)
z-score [3]: 0.811 (inactive)
z-score [4]: -0.657 (inactive)
composite z-score [5]: 1.4
z-score [6]: -0.195 (inactive)
composite z-score [7]: -0.147
composite z-score [8]: -0.14
composite z-score [9]: -0.124
composite z-score [10]: -0.0594

COCCCNC(=O)[C@@H]1c2ccccc2C(=O)N(Cc2cc(C(F)(F)F)cc(C(F)(F)F)c2)[C@H]1c1ccc(CO)cc1
composite z-score [1]: -0.217
z-score [2]: 0.109 (inactive)
z-score [3]: 0.144 (inactive)
z-score [4]: -0.405 (inactive)
composite z-score [5]: 0.928
z-score [6]: 0.329 (inactive)
composite z-score [7]: -0.164
composite z-score [8]: -0.441
composite z-score [9]: -0.305
composite z-score [10]: 0.45

CC(=O)NCCCC[C@@H]1NC(=O)[C@@H]2C[C@H](C(=O)NCCCCCC[N+](C)(C)C)[C@H](c3ccc(O)cc3)N2C1=O
composite z-score [1]: 0.914
z-score [2]: 0.124 (inactive)
z-score [3]: -0.16 (inactive)
z-score [4]: 0.216 (inactive)
composite z-score [5]: 1.43
z-score [6]: -0.453 (inactive)
composite z-score [7]: 0.104
composite z-score [8]: 0.761
composite z-score [9]: 0.157
composite z-score [10]: -0.476

COCCOC(=O)N1C(=O)[C@@]2(c3cc(C#CCC(C(=O)OC)C(=O)OC)ccc31)[C@H](C(N)=O)[C@H]1C(=O)O[C@H](c3ccccc3)[C@H](c3ccccc3)N1[C@@H]2c1ccc(OCCO)cc1
composite z-score [1]: 1.53
z-score [2]: 2.23 (inactive)
z-score [3]: 2.01 (inactive)
z-score [4]: 6.44 (inactive)
composite z-score [5]: 2.77
z-score [6]: -0.55 (inactive)
composite z-score [7]: 0.0139
composite z-score [8]: 0.813
composite z-score [9]: 1.08
composite z-score [10]: -0.0245

C=CCC(OC(C)=O)[C@@H]1[C@@H](N(Cc2cc3ccccc3o2)C(=O)Cc2ccc(OC)cc2)c2cc(OCCCO)ccc2N1C(=O)Cc1ccc2ccccc2c1 (stereo not given in full)
composite z-score [1]: -0.328
z-score [2]: 0.225 (inactive)
z-score [3]: 0.232 (inactive)
z-score [4]: 0.738 (inactive)
composite z-score [5]: 0.783
z-score [6]: -0.0576 (inactive)
composite z-score [7]: -0.115
composite z-score [8]: -0.507
composite z-score [9]: -1.01
composite z-score [10]: -0.145

COCCOC(=O)N1C(=O)[C@@]2(c3cc(C#CC4(O)CCCCCC4)ccc31)[C@H](c1ccc(OCCO)cc1)N1[C@H](c3ccccc3)[C@H](c3ccccc3)OC(=O)[C@H]1[C@@H]2C(N)=O
composite z-score [1]: 1.53
z-score [2]: 1.29 (inactive)
z-score [3]: 0.926 (inactive)
z-score [4]: 4.69 (inactive)
composite z-score [5]: 1.67
z-score [6]: 0.257 (inactive)
composite z-score [7]: 0.0494
composite z-score [8]: 1.52
composite z-score [9]: 1.06
composite z-score [10]: -0.013

C=CCNC(=O)[C@@H]1[C@H]2C(=O)O[C@H](c3ccccc3)[C@H](c3ccccc3)N2[C@H](c2ccccc2OCCO)[C@@]12C(=O)N(C(=O)OCCOC)c1ccc(C#CCCO)cc12
composite z-score [1]: 1.55
z-score [2]: 0.656 (inactive)
z-score [3]: 0.619 (inactive)
z-score [4]: 3.69 (inactive)
composite z-score [5]: 2.88
z-score [6]: -0.625 (inactive)
composite z-score [7]: -0.135
composite z-score [8]: 0.96
composite z-score [9]: 1.08
composite z-score [10]: 0.038

CN(C)C(=O)[C@@]1(CCS(=O)(=O)c2ccccc2)N=C(c2ccc(OCCCO)cc2)O[C@H]1c1ccccc1N=[N+]=[N-]
composite z-score [1]: 1.55
z-score [2]: -1.01 (inactive)
z-score [3]: -0.173 (inactive)
z-score [4]: 0.914 (inactive)
composite z-score [5]: 3.1
z-score [6]: 0.635 (inactive)
composite z-score [7]: 0.0554
composite z-score [8]: 0.987
composite z-score [9]: 1.11
composite z-score [10]: -0.0168
